TDP1 cell noCPT = qHTS for Inhibitors of human tyrosyl-DNA phosphodiesterase 1 (TDP1): qHTS in cells in absence of CPT | DT40 Tdp1-/- hTDP1 cells, no CPT, ATP luminescence, 48 h | Potency, µM (titrated, usually from 46.2 µM), without a hit: at the top dose activity change, negative = growth inhibition, actives largely listed as inhibitors | 420,000 tested, 15% active; also: potency is read from the fitted curve at half-maximal effect; % is scaled to controls: 0 for no effect and ±100 for the full control effect; nearly all actives have a fitted effect of over 55% in size
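Readout: luminescence from CellTiter-Glo after 30 min in the dark at RT. Cells: DT40 Tdp1-/- with stable hTDP1, 400/well. Exposure: compounds alone, ≥48 hr, 37 °C.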
IL1B secr inh = blocks inflammasome-driven IL-1 beta release; AID 743279; 360,000 tested, 4.7% active; activity change, % at 57.5 µM; THP-1 LPS/ATP IL-1B secretion, AlphaLISA, 16 h; stronger effect = lower value; in the data active = activity change below about -50%; inconclusive = mostly about -30% to -49%; also: % is scaled to controls: 0 for no effect and ±100 for the full control effect
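THP-1 cells pretreated 1 hr with compounds (up to 57.5 uM final), then stimulated with LPS (250 ng/mL final) plus ATP (1.25 mM final); secreted IL-1B measured by AlphaLISA after 16 hr, decreased signal indicating inhibition.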
SW480 rerep = DNA re-replication induction in SW480 cells; AID 624297; 340,000 tested, 1.8% active; SW480 DNA re-replication, Hoechst DNA content imaging, 48 h; Potency, µM (titrated, usually from 46.1 µM), for inactives: at the top dose re-replication activation, usual class: activators; also: potency is read from the fitted curve at half-maximal effect; % of control where 0% means no effect; nearly all actives have a fitted effect of over 55% in size
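250 cells/well; 23 nL cpd via pin tool; 48 hr, 37 C, 5% CO2; Hoechst 40 min; imager read of total nuclear intensity, ex 405/em 500-530 nm.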
BCR signal inh = inhibitors of chronic active B-cell receptor signaling; ABC-DLBCL IkBa-CBG/CBR reporter, luminescence ratio, 4 h; Potency, µM (top dose mostly 46.1 µM), for the others: at the top dose activity change, negative = inhibition, hits mostly inhibitors; 340,000 tested, 0.05% active; AID 493014; active = well fitted inhibition curve with a large enough effect in the signal ratio, with a control signal flat, not every such curve was filed as active; inconclusive = small, poorly fitted or top-dose-only effect, or effect the other way, or a change in a side signal; the % refers to the signal ratio;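 also: potency is read from the fitted curve at half-maximal effect; plate controls were basal doxycycline-induced cells for no effect and cells given 10 µM MG132 for full effect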
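Doxycycline induced both beetle luciferases in TMD8 lymphoma cells; IKK-driven degradation limits the IkappaBalpha-fused green signal, while red luminescence normalises for cell number and nonspecific effects. Compounds tested up to 46 uM, 4 hrs.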
DT40 TDP1 CPT = growth inhibition of DT40 Tdp1-/-;hTDP1 cells with camptothecin (screen for TDP1 inhibitors); chicken DT40 Tdp1-/-;hTDP1 cells + 20 nM CPT, ATP luminescence, 48 h; Potency, µM (series often up to 46.2 µM), for the others: top-dose activity change, negative = growth inhibition, hits mostly inhibitors; 420,000 tested, 12% active; also: potency is read from the fitted curve at half-maximal effect; % is scaled to controls: 0 for no effect and ±100 for the full control effect; nearly all actives have a fitted effect of over 55% in size
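Cell growth measured by CellTiter-Glo luminescence after a minimum 48 h, 37 C compound exposure with 20 nM CPT in Tdp1-knockout DT40 cells stably expressing hTDP1, seeded 400/well; qHTS titration format.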
MCF10A rereplic = induces DNA re-replication in MCF 10a normal breast cells | MCF 10A DNA re-replication, Hoechst nuclear intensity, 48 h | Potency, µM (top dose mostly 46.1 µM), without a hit: at the top dose activity, positive = re-replication, most hits filed as activators | 350,000 tested, 2.9% active | AID 624296; also: potency is read from the fitted curve at half-maximal effect; % of control where 0% means no effect; nearly all actives have a fitted effect of over 50% in size
An asterisk follows results filed as active; u = inconclusive; x = no result given. Most compounds without a hit are left out; they make up all but 19% or so of the library. Unless noted, calls follow the shape of the dose curve; as a rule, active = well fitted curve in the direction sought with a large enough effect; inconclusive = small, poorly fitted or top-dose-only effect, or another doubt; inactive = no such curve, though single readings can be large; an effect the other way counts as inactive or inconclusive.

SMILES	TDP1 cell noCPT	IL1B secr inh	SW480 rerep	BCR signal inh	DT40 TDP1 CPT	MCF10A rereplic
O=C1CSC(=S)N1/N=C/c1ccc(O)c(O)c1O	u	4	u	20%	26µM*	1%
CCNc1nc(SCC(=O)Nc2ccc(Cl)c(Cl)c2)nc(N2CCOCC2)n1	18µM*	-59*	4%	u	u	u
O=C(NCC1CCCO1)c1cc2ccccc2o1 (configuration not stated)	13%	18	5%	-11%	-13%	1%
COc1ccc(Cc2nc(-c3ccc(NC(=O)c4cccnc4)cc3)no2)cc1	6.5µM*	u	-2%	u	5.8µM*	u
CCn1c(SCC(=O)N2CCCc3ccccc32)nc2ccccc2c1=O	15µM*	-24	2%	u	u	23µM*
COc1ccc(NC(=O)CC2C(=O)N(c3ccc(F)cc3)C(=O)N2Cc2cccnc2)cc1 (configuration not stated)	-14%	x	x	x	u	x
CC(OC(=O)c1cc2sccc2n1C)C(=O)NCC1CCCO1 (configuration not stated)	-8%	12	-2%	-4%	-25%	6%
COc1ccc(CNC(=O)c2ccccc2SCC(=O)NCc2ccco2)cc1	-13%	0	4%	-1%	-26%	9%
CCCc1nn2c(=O)cc(COC(=O)c3ccc(NC(=O)c4cccs4)cc3)nc2s1	21µM*	x	x	x	u	x
Cn1c(=O)[nH]c(=O)c2c1nc(SCc1ccccc1Cl)n2CC(N)=O	x	x	x	0%	x	x
Cn1c(-c2ccccc2)c(/C=N/NC(=O)c2cccnc2)c2ccccc21	23µM*	-28	u	u	-19%	u
Cc1cc(Cl)c2oc(C(=O)N3CCOCC3)c(C)c2c1	-22%	-28	x	x	u	x
CCOC(=O)Cc1c(C)nc2c(-c3cccc(Br)c3)cnn2c1C	21µM*	7	-72%	-6%	u	u
COc1ccccc1NC(=O)C1=C(C)Nc2nc(-c3ccco3)nn2C1c1ccccc1F (configuration not stated)	u	x	x	x	16µM*	x
CN(CCCNC(=O)Cn1ncc2c([nH]c3ccccc32)c1=O)Cc1ccccc1	-25%	x	x	x	-7%	x
Cc1ccc(NC(=O)CNc2ccc(OC(C)C)cc2)cc1	23µM*	-18	22%	u	u	u
O=C(CN1Cc2ccccc2C1=O)Nc1cc(F)ccc1F	-5%	x	x	x	6%	x
COC(=O)C1=C2c3[nH]c4ccccc4c3CCN2C(=O)CC1	u	-1	u	x	-5%	-4%
Cc1ccc(C(c2nnnn2CCc2ccccc2)N2CCSCC2)cc1 (configuration not stated)	u	-18	2%	6%	16µM*	2%
COc1ccc(NC(=O)NC(C)(C(F)(F)F)C(F)(F)F)cc1	16µM*	0	u	-6%	u	22%
CC(C)(C)OC(=O)N1CCN(c2nc(-c3cccs3)nc3ccccc23)CC1	8.9µM*	x	x	x	13µM*	x

Bioassay records: PubChem BioAssay, National Center for Advancing Translational Sciences (NCATS)
